# The list is not random: actives were taken first. Their share in the collection is about 3%.
# Tau fibril FP: qHTS for Inhibitors of Tau Fibril Formation, Fluorescence Polarization; Potency, µM (top dose mostly 57.7 µM), inactives show at the highest dose activity, negative = inhibition, hits mostly inhibitors; actives 0.39% (n = 280,000); K18 P301L tau heparin fibrillization, Alexa594 FP, 6 h; further: nearly all actives have a fitted effect of over 55% in size
# Target sequence (P10636 561-689 P618L limits assumed): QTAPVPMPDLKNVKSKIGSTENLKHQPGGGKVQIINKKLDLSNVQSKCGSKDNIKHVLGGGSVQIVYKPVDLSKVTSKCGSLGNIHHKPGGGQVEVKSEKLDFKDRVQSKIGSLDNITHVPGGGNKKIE
#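 Human K18 P301L fragment (15 uM unlabeled plus 0.24 uM Alexa 594-labeled) in 100 mM sodium acetate pH 7 with compound, aggregation induced by 20 uM heparin for 6 hr at 37 C. ThT (30 uM) added for 1 hr, then Alexa 594 FP read.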
# TRb-SRC2 inh: qHTS for Inhibitors of the Interaction of Thyroid Hormone Receptor and Steroid Receptor Coregulator 2; Thyroid hormone receptor beta (Homo sapiens), P10828; actives 0.065% (n = 280,000); Potency, µM (highest dose often 106 µM), for the others: top-dose activity change, negative = inhibition, hits mostly inhibitors; TRbeta-SRC2 peptide binding, fluorescence polarization; receptor liganded with 1 µM T3;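 further: plate controls were bound peptide for no effect and peptide without receptor for full effect; nearly all actives have a fitted effect of over 50% in size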
# Target sequence (P10828 whole entry, looked up): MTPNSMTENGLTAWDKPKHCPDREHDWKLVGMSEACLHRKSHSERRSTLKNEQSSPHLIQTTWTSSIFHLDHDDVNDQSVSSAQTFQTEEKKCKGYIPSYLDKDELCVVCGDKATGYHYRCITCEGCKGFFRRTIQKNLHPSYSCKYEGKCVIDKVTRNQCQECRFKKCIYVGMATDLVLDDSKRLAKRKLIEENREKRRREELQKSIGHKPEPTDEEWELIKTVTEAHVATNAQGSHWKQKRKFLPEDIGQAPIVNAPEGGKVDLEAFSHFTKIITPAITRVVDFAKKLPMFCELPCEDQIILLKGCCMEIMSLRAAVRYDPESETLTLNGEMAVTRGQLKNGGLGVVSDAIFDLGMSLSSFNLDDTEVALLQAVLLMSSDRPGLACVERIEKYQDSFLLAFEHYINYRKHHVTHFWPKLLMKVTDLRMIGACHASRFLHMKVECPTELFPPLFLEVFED
#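 A fluorescence polarization screen tested compounds at multiple concentrations against complex formation between 0.6 uM TRb ligand-binding domain and 20 nM Texas Red SRC2 peptide, with 1 uM T3 present; readout after 5 hr.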
# Tau ThT inhib: qHTS for Inhibitors of Tau Fibril Formation, Thioflavin T Binding. actives 2.1% (n = 270,000). AID 1460, 2008. recombinant tau K18 P301L, heparin-induced fibrillization, ThT fluorescence. Microtubule-associated protein tau (Homo sapiens), P10636. Potency, µM (highest dose often 57.4 µM), inactives show top-dose activity, negative = inhibition, most hits filed as inhibitors; further: nearly all actives have a fitted effect of over 55% in size
#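 Aggregation was driven by heparin (20 uM final) acting on recombinant tau […] bearing P301L in 100 mM sodium acetate pH 7; fibrils were detected with Thioflavin T.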
# TexasRed fluor: Total Fluorescence Counterscreen for Inhibitors of the Interaction of Thyroid Hormone Receptor and Steroid Receptor Coregulator 2. AID 1479, 2009. actives 0.29% (n = 280,000). Potency, µM (highest dose often 106 µM), for inactives: at the highest dose fluorescence change, negative = quenching. TRb/SRC2 Texas Red total fluorescence interference; active means well fitted curve in either direction with a large enough effect; inconclusive means small, poorly fitted or top-dose-only effect
#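 Flags fluorescent or light-absorbing compounds by total fluorescence, S + 2P, at 555 nm excitation and 632 nm emission. Mixture: 20 nM Texas Red SRC2 peptide, 0.6 uM human TRb LBD, 1 uM T3, 5% DMSO; compound exposure 5 h at ambient temperature.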
# Tau fluor cs: Counterscreen qHTS for Inhibitors of Tau Fibril Formation, Fluorescence Polarization; tau K18 P301L Alexa594 fluorescence, heparin fibrillization; Potency, µM (doses to about 57.7 µM), for inactives: at the highest dose activity change, negative = decrease; actives 0.93% (n = 280,000); AID 1463, 2008; further: nearly all actives have a fitted effect of over 55% in size
#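 Human tau K18 P301L (15 uM unlabeled, 0.24 uM Alexa 594-labeled) in 100 mM sodium acetate pH 7 with 20 uM heparin, 6 hr at 37 C. ThT 30 uM added, 1 hr ambient; Alexa 594 FP and total fluorescence read at 555/632 nm.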
# The depositor's hits bear a star; u = inconclusive; x = no result shown; [ ] = dose if it differs, or a comment. Unless noted, the call rests on the fitted dose curve; in most records, active means well fitted curve in the direction sought with a large enough effect; inconclusive means small, poorly fitted or top-dose-only effect, or another doubt; inactive means no such curve, though single readings can be large; an effect the other way counts as inactive or inconclusive. Unless noted, on the % scale 0 is the no-effect control and ±100 the full control effect; potency means the concentration at half of the fitted maximal effect.
SMILES,Tau fibril FP,TRb-SRC2 inh,Tau ThT inhib,TexasRed fluor,Tau fluor cs
COc1ccc(NC(=O)Nc2c[nH]c(=O)[nH]c2=O)c(OC)c1,-12.1%,1.5%,-7.1%,-1.7%,-3.5%
CCc1nonc1NC(=O)c1oc2ccc(F)cc2c1C,-8.4%,5.3%,11.0%,1.0%,10.3%
CN(C)c1ccc(/C=C2/C(=O)N(c3ccc([N+](=O)[O-])cc3)N=C2N2CCOCC2)cc1,-6.5%,u,15.8µM*,-5.4%,u
O=[N+]([O-])c1ccc(-n2nnnc2-c2ccccc2)c([N+](=O)[O-])c1,u,1.5%,14.1µM*,-3.5%,11.2µM*[quencher]
O=C(CCN1CCN(C(c2ccccc2)c2ccccc2)CC1)N/N=C/c1ccc(O)cc1O,u,-2.1%,-16.0%,-1.4%,15.8µM*[quencher]
CO[C@H]1COC(=O)C/C=C\[C@H](C)[C@H](OC)COC(=O)[C@@H](C)NC(=O)C/C=C\[C@@H]1C,-1.5%[11.6 µM],3.7%[11.2 µM],u,6.5%[11.2 µM],-19.7%[11.6 µM]
CCN1CCN(c2cc(C)c3cc(NC(=O)c4cncc(Br)c4)ccc3n2)CC1,u,-6.5%,u,-11.7%,u
CCOC(=O)c1c(/N=C/c2cccc([N+](=O)[O-])c2O)sc2c1CCC2,-6.7%,-4.4%,15.8µM*,-3.2%,-26.9%
COc1cc(CNc2ccc(O)cc2)cc(Br)c1OCc1ccccc1,u,u,25.1µM*,-5.9%,12.6µM*[quencher]
O=C(Nc1cccc(C(F)(F)F)c1)c1ccc2snnc2c1,-4.1%,-1.6%,6.7%,0.2%,-1.3%
CC(C)C1C(=O)Nc2ccc(S(=O)(=O)NCCc3ccc(Cl)cc3)cc21 (configuration not stated),u,5.0%,-3.1%,-3.8%,u
COc1ccc(C2NC(=O)c3c(sc4c3CCN(C)C4)N2)cc1O (configuration not stated),-7.4%,4.4%,5.62µM*,-3.3%,-23.1%
Oc1ccc(/C=N/n2c(-c3ccco3)csc2=Nc2cccnc2)c(O)c1,-2.0%,-5.2%,u,-3.6%,u
COc1cccc(-c2nn(C)c3sc(C(=O)Nc4ccc5c(c4)OCCO5)cc23)c1,9.4%,2.1%,-3.4%,0.1%,0.3%
CC(Sc1nc(=O)cc(N)n1CCc1ccccc1)C(=O)Nc1ccc(Cl)cc1 (configuration not stated),u,7.9%,1.0%,2.3%,u
COC(=O)/C(=C1/Oc2cc(C)oc(=O)c2S1)C(F)(F)F,u,-2.0%,8.91µM*,-9.0%,-21.5%
Cc1c(N/N=C(\C#N)C(=O)c2ccc(Cl)cc2)c(=O)n(-c2ccccc2)n1C,-1.7%,4.5%,-0.3%,0.0%,-5.5%
Nc1n[nH]c(=S)n1/N=C1/C(=O)Nc2ccccc21,u,1.0%,17.8µM*,-9.6%,-25.2%
O=C(Nc1ccc(S(=O)(=O)NCc2ccccc2)cc1)Nc1ccc2c(c1)OCO2,u,1.8%,u,-0.7%,3.98µM*[quencher]
CCOC(=O)c1ccccc1NC(=O)CN(c1cc(C(F)(F)F)ccc1Cl)S(C)(=O)=O,-9.0%,8.1%,-15.4%,-4.1%,u
Cc1ccc(NC(=O)c2cccc3c(=O)c4c([nH]c23)CCCC4)c(C)c1,-5.9%,-3.3%,u,-0.1%,-12.3%
CCN(CC)S(=O)(=O)c1ccc2c(c1)N(CC(=O)NCc1ccccc1)C(=O)C1CCCCN21 (configuration not stated),0.8%,2.0%,-8.2%,-0.8%,-25.1%
Cc1cc2c(NC(=O)CCCC(=O)O)cccc2nn1,-1.7%,-3.5%,x,-3.7%,-2.6%
O=c1oc2ccccc2c(O)c1Cc1cc(Cl)c2cccnc2c1O,u,-1.9%,14.1µM*,-8.9%,u
COc1cc(/C=N/O)cc(Cl)c1OC,1.7%,-5.1%,6.1%,1.6%,5.1%
SMILES,Tau fibril FP,TRb-SRC2 inh,Tau ThT inhib,TexasRed fluor,Tau fluor cs
COc1ccc(Nc2c3c(nc4ccc(NC(=O)c5cc(Cl)ccc5OC)cc24)CCCC3)cc1OC,-5.6%,-9.1%,7.08µM*,-1.5%,u
CCOc1cc(C2NC(=O)c3c(sc4c3CCN(C)C4)N2)ccc1OC(=O)c1ccccc1Cl (configuration not stated),0.4%,5.4%,u,-0.5%,-4.7%
CCOC(=O)C1=C(CC)Nc2ccccc2N=C1NC(=O)c1ccc(S(=O)(=O)N2CCCC2)cc1,2.6%,4.4%,-3.8%,0.0%,-10.6%
Cc1ccccc1OCC(=O)Nc1nnc(S(=O)(=O)N2CCCCCC2)s1,-2.4%,-2.3%,3.16µM*,-13.4%,-24.9%
CCN(Cc1cccc(S(=O)(=O)O)c1)c1ccc(C(=C2C=CC(=[N+](CC)Cc3cccc(S(=O)(=O)[O-])c3)C=C2)c2ccccc2)cc1,x,u,x,89.1µM*[quencher],x
CC(C)=CCC/C(C)=C/CO/N=C1/C[C@@H](O)[C@@H](O)[C@@H]2[C@@H]3C(=O)N(C[C@@H]4CCCO4)C(=O)[C@H]3CC[C@H]12,2.6%[11.6 µM],2.0%[11.2 µM],-4.6%[11.5 µM],-5.8%[11.2 µM],-4.6%[11.6 µM]
COc1ccccc1Nc1c2c(nc3ccc(NC(=O)c4ccc(N(C)C)cc4)cc13)CCCC2,-0.5%,-2.6%,15.8µM*,-3.9%,11.2µM*[quencher]
Cc1[nH][nH]c(=O)c1C(c1c(C)[nH][nH]c1=O)c1cn(Cc2ccccc2Cl)c2ccccc12,u,u,11.2µM*,-2.0%,-18.5%
Cc1ccc(-c2cc3ncc4c(n3n2)-c2cc(C)ccc2OC4)cc1,-9.7%,-0.5%,-17.7%,1.6%,-12.1%
Cc1cccc(-c2nc3c4ccccc4nc(NCc4ccccc4Cl)n3n2)c1,-7.1%,-4.3%,6.3%,7.0%,-11.2%
CCOC(=O)CCN1C(=O)[C@H]2[C@H]3[C@H](O)[C@H](O)C/C(=N/NC(=O)OCc4ccc(OC)cc4)[C@H]3CC[C@@H]2C1=O,4.9%[11.6 µM],2.9%[11.2 µM],-3.5%[11.5 µM],-1.9%[11.2 µM],-0.5%[11.6 µM]
N#C/C(=C/c1ccc(N2CCOCC2)o1)C(=O)NC1CCCCC1,3.2%,4.5%,u,4.8%,-25.9%
CCOC(=O)c1c(C)[nH]c(N=Nc2cccc(C)c2)c1C,6.5%,-18.1%,10µM*,0.9%,u
O=C1NNC(c2ccccc2)=N/C1=C\c1ccco1,u,-0.7%,17.8µM*,-3.9%,u
CC(=O)C1C(=O)c2c(cccc2[N+](=O)[O-])C1=Nc1ccc(S(N)(=O)=O)cc1 (configuration not stated),u,-0.2%,12.6µM*,-12.9%,u
COc1cccc(/C=C2/SC(=S)N(CC(=O)Nc3nnc(C)s3)C2=O)c1,u,11.5%,1.26µM*,1.5%,u
CCOC(=O)c1ccc(NC(=O)CCS(=O)(=O)c2ccc(Br)s2)cc1,-3.5%,1.2%,-3.3%,1.8%,-17.4%
Cc1nc(NC(=O)CC(C)C)sc1-c1csc(Nc2ccc(Cl)cc2)n1,6.1%,-0.3%,u,2.2%,11.2µM*[quencher]

# Bioassay records as filed in PubChem BioAssay.
